A number with no mark means an inactive call.

The nature of the assay: A549 lung cancer cell viability effects, profiling panel, resazurin fluorescence, 24 h, PK04 Diversity Set (AID 1171). Also: test concentration not given here. Particulars: higher = more signal, called active from +8 up or from −8 down. On the technique in general: The colour change of resazurin is a common sign of viable cells or microbes.
Take `C=C(/C(=C/C[C@H](OC(C)=O)c1ccc(CO)o1)c1cc(C(=O)OC)ccc1OC)C(C)C`: the z-score is -0.369.

In the case of `COC(=O)[C@@]1(Cc2ccccc2)N=C(c2ccc(OCCCO)cc2)O[C@H]1c1ccccc1`, the z-score was -2.02.

Regarding `CC(C)C[C@@H]1NC(=O)[C@@H]2C[C@H](C(=O)NCc3ccc(F)cc3)[C@H](c3cccc(OCCO)c3)N2C1=O`, the z-score is 0.234.

Regarding `O=C1c2ccccc2[C@](Cc2ccccc2I)(C(=O)NCCN2CCOCC2)[C@H](c2ccc(CO)cc2)N1C1CCCCC1`, the z-score is -0.112.

Turning to `O=C1c2ccccc2[C@](Cc2ccccc2I)(C(=O)NCCN2CCOCC2)[C@H](c2ccc(CO)cc2)N1Cc1ccccc1Cl`, the z-score is 0.928.

For the compound `CC(C)C(=C=CC[C@@H](O)c1ccc(OCCO)cc1)C[C@@H](O)COCc1ccccc1`, the z-score is 0.343.

Regarding `COC(=O)[C@]1(CCC(=O)OC(C)(C)C)N=C(c2ccc(OCCCO)cc2)O[C@@H]1c1ccccc1CN=[N+]=[N-]`, the z-score is -2.22.

As for `NC(=O)NCC#Cc1ccc2c(c1)[C@]1(C(=O)N2)[C@H](c2ccccc2OCCO)N2[C@H](c3ccccc3)[C@H](c3ccccc3)OC(=O)[C@H]2[C@@H]1C(=O)Nc1nc2ccccc2s1`, the z-score is 0.659.

As for `C=CCC(OC(C)=O)[C@@H]1[C@@H](N(Cc2ccc(-c3ccccc3)cc2)C(=O)Cc2ccc(OC)cc2)c2cc(OCCCO)ccc2N1C(=O)Cc1ccc2ccccc2c1` (stereo not given in full), the z-score was -0.599.

For `C=C(CCCC)C(=O)CC[C@@H](OC(=O)c1ccccc1-c1ccccc1C(=O)O)c1ccc(OCCO)cc1`, the z-score was 0.128.

The record behind these values is PubChem BioAssay.
